TDP1 inh = blocks human tyrosyl-DNA phosphodiesterase 1. recombinant TDP1, AlphaScreen DNA substrate cleavage. Potency, µM (series often up to 130 µM), actives largely listed as inhibitors. 0.28% of 350,000 active; also: nearly all actives have a fitted effect of over 40% in size
Target sequence (Q9NUW8 whole entry, looked up): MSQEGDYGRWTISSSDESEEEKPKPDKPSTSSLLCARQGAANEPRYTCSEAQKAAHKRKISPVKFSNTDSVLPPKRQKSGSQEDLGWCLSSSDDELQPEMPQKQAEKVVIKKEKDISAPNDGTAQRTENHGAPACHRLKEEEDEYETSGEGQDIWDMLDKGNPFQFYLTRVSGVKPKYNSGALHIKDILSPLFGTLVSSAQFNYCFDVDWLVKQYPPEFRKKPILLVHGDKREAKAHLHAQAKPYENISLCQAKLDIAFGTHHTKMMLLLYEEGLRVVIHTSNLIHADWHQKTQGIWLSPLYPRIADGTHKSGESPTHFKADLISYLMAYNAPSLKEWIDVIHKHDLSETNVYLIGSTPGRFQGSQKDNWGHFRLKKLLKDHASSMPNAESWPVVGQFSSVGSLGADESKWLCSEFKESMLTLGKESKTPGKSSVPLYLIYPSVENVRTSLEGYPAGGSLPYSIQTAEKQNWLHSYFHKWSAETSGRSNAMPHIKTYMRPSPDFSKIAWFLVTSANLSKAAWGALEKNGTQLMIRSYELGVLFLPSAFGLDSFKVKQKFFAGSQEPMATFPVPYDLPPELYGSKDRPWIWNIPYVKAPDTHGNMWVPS
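Here, a 5' biotin and 3' phosphotyrosine-FITC DNA oligonucleotide reports Tdp1 activity: intact substrate bridges AlphaScreen beads, while cleavage leaves a 3' phosphate and drops signal. All incubations at room temperature.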
ELG1 DNA repair = inhibitors of ELG1-dependent DNA repair in HEK293T cells; HEK293T ELG1-luciferase reporter, luminescence, 16 h; DNA damage induced by 5-fluorouridine; Potency, µM (highest dose often 46.1 µM), most hits filed as inhibitors; 2.3% of 330,000 active; also: nearly all actives have a fitted effect of over 55% in size
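5-Fluorouridine DNA damage + compound/DMSO, 2,000 cells/well, 16 h, 37 °C/5% CO2. ONE-Glo, 30 min RT, luminescence. Readout = decrease in reporter signal.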
IL-1B inflam inh = inflammasome signaling inhibition, IL-1 beta readout | 4.7% of 360,000 active | THP-1 LPS/ATP IL-1B secretion, AlphaLISA, 16 h; hits give low values | activity change, % at 57.5 µM; in the data active = activity change below about -50%; inconclusive = mostly about -30% to -49%
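Secreted IL-1B measured by AlphaLISA bead assay after 16 h compound exposure of THP-1 cells; compounds (final up to 57.5 uM) added 1 h before LPS (250 ng/mL) and ATP (1.25 mM) stimulation; lower signal means less secretion.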
DT40 TDP1 CPT = DT40-hTDP1 cell growth loss with CPT | chicken DT40 Tdp1-/-;hTDP1 cells + 20 nM CPT, ATP luminescence, 48 h | Potency, µM (titrated, usually from 46.2 µM), actives largely listed as inhibitors | 12% of 420,000 active | AID 686979; also: nearly all actives have a fitted effect of over 55% in size
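Chicken DT40 Tdp1-/- cells stably complemented with human TDP1 were seeded at 400 cells/well in medium containing 20 nM camptothecin, exposed to pin-transferred compounds, and grown at 37 °C for at least 48 hr. Viability was read as ATP luminescence.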
Giardia kill = Giardia lamblia killing; Giardia lamblia trophozoite viability; activity change, % at 7.66 µM, hits read low; 0.15% of 340,000 active; AID 540267; in the data active = activity change below about -80%; inconclusive = between about -30% and that limit;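 also: parasites exposed to compound for two days anaerobically before the ATP read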
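Viability, read as ATP luminescence: trophozoites at 100 cells/well, compound added, 48 hrs anaerobic at 37 deg C, then 15-30 min room-temperature development before reading.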
DT40 TDP1 no CPT = qHTS for Inhibitors of human tyrosyl-DNA phosphodiesterase 1 (TDP1): qHTS in cells in absence of CPT | AID 686978, 2013 | 15% of 420,000 active | Potency, µM (top dose mostly 46.2 µM), most hits filed as inhibitors | DT40 Tdp1-/- hTDP1 cells, no CPT, ATP luminescence, 48 h; also: nearly all actives have a fitted effect of over 55% in size
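Luminescent ATP content (CellTiter-Glo) served as the growth readout. Knockout chicken DT40 cells expressing human TDP1 were exposed to compounds without camptothecin for a minimum 48 hr at 37 °C.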
Hits are given with their value; . = inactive; ? = inconclusive; / = no result shown; ! = not active in a repeat; [ ] = remark or other dose. Sampled rows, rich in hits. Any-hit rate of the full collection: about 19%. Unless noted, calls follow the shape of the dose curve; as a rule, active = well fitted curve in the direction sought with a large enough effect; inconclusive = small, poorly fitted or top-dose-only effect, or another doubt; inactive = no such curve, though single readings can be large; an effect the other way counts as inactive or inconclusive.

SMILES | TDP1 inh | ELG1 DNA repair | IL-1B inflam inh | DT40 TDP1 CPT | Giardia kill | DT40 TDP1 no CPT
CCOC(=O)C1=CC[C@@H](c2ccccc2)N(S(=O)(=O)c2ccc(C)cc2)[C@H]1/C=C/c1ccccc1 | / | / | . | 13µM | / | 9.2µM
Cc1c(NC(=O)COC(=O)CSc2ccc(C(N)=O)cc2[N+](=O)[O-])c(=O)n(-c2ccccc2)n1C | . | . | . | . | . | .
COc1ccc(OCc2nn3c(Cn4cnc5ccccc54)nnc3s2)cc1 | . | 23.1µM | . | 20.6µM | . | ?
Cc1c(C(=O)OC2CCCCC2)[nH]c2c1C(=O)CC(c1ccc(C(C)(C)C)cc1)C2 (configuration not stated) | .[12.3 µM] | / | / | 21µM | / | 18µM
C1=Nc2ccccc2/C1=C/c1ccccc1 | / | / | / | 4.47µM | / | 12.6µM
COc1ccc(N2CC(NC(=O)N3CCN(C(=O)c4ccco4)CC3)CC2=O)cc1OC (configuration not stated) | / | ? | . | . | . | .
CCOc1ccc(OCC)c(NC(=O)Cn2c(C)nc3ccccc3c2=O)c1 | . | . | . | ? | . | ?
O=C(NCCCC(=O)N1CCCCC1)c1ccc(Cl)cc1 | . | ? | . | . | . | .
COc1ccc(OC)c(NC(=O)c2cccc(NC(=O)c3ccccc3)c2)c1 | / | ? | -56.8 | ? | . | ?
Cc1cc(=O)oc2cc(OCC(=O)N/N=C/c3ccccc3[N+](=O)[O-])ccc12 | 56µM | ? | . | . | . | ?
Cc1ccc(NC(=O)CN(C)S(=O)(=O)c2cccc3nsnc23)c(C)c1 | . | / | / | . | / | .
CC(=O)Nc1nonc1-c1nnc(SCC(=O)Nc2cccc(C)c2C)n1-c1ccccc1 | . | / | / | 23µM | / | 26µM
Cc1nn2c(=O)cc(COC(=O)c3ccc(C(C)(C)C)cc3)nc2s1 | . | / | / | . | / | ?
Cc1ccc(C)c2[nH]c(=O)c(CN(Cc3ccc4c(c3)OCO4)Cc3nnnn3Cc3ccco3)cc12 | . | ? | -60 | ? | . | ?
CCN(CC)C(=O)CSc1nc2c(c(=O)n(C)c(=O)n2C)n1Cc1ccccc1 | . | / | / | . | / | .
CS(=O)(=O)NC1CCN(Cc2ccccc2)CC1 | . | . | . | . | . | .
Cc1cc(=O)oc2cc(OCC(=O)NCCc3c[nH]c4ccc(F)cc34)ccc12 | . | ? | . | . | ? | .
CN1CCN(C(c2ccccc2)c2ccccc2)CC1 | . | . | . | ? | . | ?
Cc1cccc(C)c1NC(=O)C1(C)CCC(=O)N1c1cc(C(C)(C)C)nn1C (configuration not stated) | / | / | . | . | / | .
O=C(CCNC(=O)c1ccccc1Cl)Nc1nc(-c2ccc(F)cc2)cs1 | . | ? | -69 | ? | . | ?
COc1ccc(NC(=O)C(=O)Nc2cccc3cccnc23)c(OC)c1 | / | . | . | . | . | .
OCCC1CN(Cc2cccc3nonc23)CCN1C1CCCCC1 (configuration not stated) | . | . | . | . | . | .
C[C@H]1CCCCO[C@H](CN(C)CC2CCCCC2)[C@@H](C)CN([C@@H](C)CO)C(=O)c2cc(NS(=O)(=O)c3ccccc3)ccc2O1 | / | / | ? | ? | / | .
Nc1ccc2nc(CCCO)[nH]c2c1 | . | . | . | . | . | .
COc1cc(OC)cc(C(=O)Nc2ccc(NC(=O)c3ccco3)c(C)c2)c1 | . | ? | . | ? | . | ?
O=C(c1ccc(F)cc1)C1CCN(CCn2c(=O)[nH]c3ccccc3c2=O)CC1 | . | / | / | / | / | /
CC(C)c1ccc(N(CC(=O)N/N=C/c2ccc(OC3CSC3)cc2)S(=O)(=O)c2ccccc2)cc1 | . | . | . | 23µM | . | ?
COc1ccc2c(c1)C(=O)C(=O)N2CCS(=O)(=O)c1ccccc1 | . | . | . | 7.3µM | . | 2.3µM
COc1ccc(C2CC(c3ccccc3)Oc3ccc(C(C)(C)C)cc32)cc1 (configuration not stated) | . | / | / | / | . | /
